The results in this text go back to PubChem BioAssay AID493131 (Broad Institute, 2011).

The whole screen tested about 340,000 compounds, of which about 3,300 (0.97%) were called active. The list comes from a sample in which actives are over-represented; it also holds similar structures and randomly drawn compounds. A number with no mark means an inactive call.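 The calls were made as follows: active = mean activation above about 17%, with every replicate also reaching it (limit read from the data, passing the limit was not always enough); inconclusive = only one of the two conditions met; inactive = the rest.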

Protein FosB (Mus musculus), sequence (P13346 whole entry, looked up): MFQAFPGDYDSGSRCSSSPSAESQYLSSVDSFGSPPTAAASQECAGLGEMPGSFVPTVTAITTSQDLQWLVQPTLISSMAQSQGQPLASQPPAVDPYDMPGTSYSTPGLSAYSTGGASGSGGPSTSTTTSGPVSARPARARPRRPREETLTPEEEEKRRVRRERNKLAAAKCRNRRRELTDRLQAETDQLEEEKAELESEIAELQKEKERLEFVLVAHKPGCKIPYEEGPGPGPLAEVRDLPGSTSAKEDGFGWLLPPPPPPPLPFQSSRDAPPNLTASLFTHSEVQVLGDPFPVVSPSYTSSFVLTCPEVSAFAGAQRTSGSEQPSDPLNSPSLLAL

The experiment has as its target Protein FosB (Mus musculus) (UniProt P13346). The experiment in a line: enhancers of mouse delta FosB DNA binding – biochemical, fluorescence polarization, TAMRA-CDK5 oligo, single point, primary screen (AID 493131).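 Also: fluorescence polarization rise as delta FosB binds a TAMRA Cdk5 AP-1 oligo.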 The settings on record: purified delta FosB, at 25 µM, hits give high values, percent of positive-control signal above neutral wells.
Regarding `CN(C)NC(=O)C(NC(=O)c1ccc(N)cc1)C12CC3CC(CC(C3)C1)C2` (stereo not given), the activation was -3.81%.
Regarding `COc1ccc2oc(C(=O)OCC(=O)N(CC(C)C)c3c(N)n(Cc4ccccc4)c(=O)[nH]c3=O)c(C)c2c1`, the activation is 3.39%.
The figure for `Nc1nc(COC(=O)CCC(=O)c2ccc(Cl)cc2)nc(Nc2ccccc2)n1` is 21.6% (active); for `Cc1cccc(Nc2nc(NCCO)nc(N3CCCC3)n2)c1` it is 2.75%.
On to `CCc1ccc(C(=O)OCC(=O)NCC(F)(F)F)cc1`, for which the activation was -1.18%.
Take `CCN1C(=NCCc2cccnc2)N[C@@H](c2ccccc2)C(C(=O)OC)=C1C`: the activation is -0.917%.
The same measure for `COc1ccccc1OCC(O)CN1CCOCC1` (stereo not given): -1.24%; for `CCOC(=O)C1=C(O)/C(=C/c2cc(C)n(-c3ccccc3)c2C)N=C1C`: -14.4%.
The figure for `CCc1ccccc1NC(=O)CN(C)C(=O)c1cc(C2CC2)nn1-c1ccccc1` is -9.06%; for `Nc1nc(SCC(=O)Nc2cc(C(F)(F)F)ccc2Cl)[nH]c(=O)c1NC(=O)c1ccco1` it is 48.3% (active).
As for `Cc1ccc(C)c(N2CCN(S(=O)(=O)c3ccc4c(c3)oc(=O)n4C)CC2)c1`, the activation was -5.87%.
The figure for `CCOc1ccc(N(C)S(=O)(=O)c2cnc[nH]2)cc1` is -0.199%; for `COc1ccccc1NC(=O)CCC(=O)OC(C)C(=O)c1ccccc1` (stereo not given) it is -0.918%; for `COc1ccc(C2=Nc3cc(C)ccc3OC2)cc1` it is -10.5%.
The same measure for `CCC(=O)NC(Nc1cc(C)ccn1)(C(F)(F)F)C(F)(F)F`: -2.53%; for `Cc1ccc(NC(=O)NC(=O)N(C2CCCCC2)S(=O)(=O)c2ccccc2)cc1`: -0.8%; for `CCOc1ccc2nc(N(CCN(C)C)C(=O)c3ccc4ccccc4c3)sc2c1`: 18.5% (active).
The same measure for `Cc1ccc(-c2nc(CS(=O)CC(=O)N3CCN(c4ncccn4)CC3)c(C)o2)cc1` (stereo not given): -11.3%; for `COC(=O)c1cc(OC)c(OC)cc1NC(=O)CSc1ccc(C)cc1`: -0.589%; for `Cc1cc(NC(=O)CSc2nc3cc(Cl)ccc3c(=O)n2Cc2ccco2)no1`: 41.2% (active).
Consider `COc1ccc(NS(=O)(=O)c2ccc(C(=O)Nc3c(C)n(C)n(-c4ccccc4)c3=O)cc2)cc1`, for which the activation is 1.19%.
The figure for `CC(=O)Nc1ccc(C(=O)CSc2nnc(Cc3ccccc3)o2)cc1` is 32.2% (active); for `CSCCC(NC(=O)COc1ccccc1)C(=O)N(C)CC(=O)Nc1ccc(C)cc1` (stereo not given) it is -10.6%; for `Cc1ccc(-n2c(SCC(=O)Nc3ccc4c(c3)OCO4)nnc2-c2ccccn2)cc1` it is -2.46%.
In the case of `CC(=O)c1cccc(-c2ccc(CN3C(CC(C)C)C(=O)N(Cc4cn(CC5CCCCC5)nn4)CCS3(=O)=O)cc2)c1` (stereo not given), the activation is -19.5%.
The figure for `CN(CC(O)COc1ccc(S(=O)(=O)N2CCOCC2)cc1Cl)C1CCCCC1` (stereo not given) is -9.15%.
As for `Cc1c(C(=O)NCCN2CCOCC2)sc2nc(-c3ccc(F)cc3)cn12`, the activation was -10.6%.
The same measure for `Cc1nnnn1/C(=C\c1ccccc1)C(=O)OCC(=O)N1CC2(C)CC1CC(C)(C)C2` (stereo not given): -16.8%.
The same measure for `COC(=O)c1ccc(C23CC4(C2)[C@H](CN(Cc2cccnc2)[C@@H]4c2ccccc2)C3c2ccc(Cl)nc2)cc1` (stereo not given in full): 23.5% (active); for `CCCc1nc2c([nH]1)C(c1cccnc1)C(C#N)=C(N)O2` (stereo not given): -0.0522%.
Regarding `O=C(NCCCn1ccnc1)C1CCCN(S(=O)(=O)c2cc(Cl)ccc2Cl)C1` (stereo not given), the activation is -4.73%.
The same measure for `CCOc1ccc(-n2c(SCC(=O)OC)nc3sc4c(c3c2=O)CCN(C)C4)cc1`: -0.804%; for `O=C(Nn1cnc2ccccc2c1=O)c1ccc(F)cc1Cl`: -11%; for `COc1ccc(OCCCC(=O)Nc2nnc(C3CCCO3)s2)cc1` (stereo not given): -9.89%.
The same measure for `COc1cc2[nH]c(=O)n(Cc3ccc(C(=O)NC4CCN(Cc5ccccc5)CC4)cc3)c(=O)c2cc1OC`: 40.7% (active); for `CC1(C)CC2CC(C)(CN2c2ncnc3ccc(Br)cc23)C1` (stereo not given): -14.7%.
The figure for `COC(=O)c1ccc2ccccc2c1OC1OC(CO)C(O)C(O)C1NC(C)=O` (stereo not given) is -0.206%; for `O=C(NCC1CCCCC1)NCC1CCCCC1` it is -3.89%.
Take `COc1cc(C(C)=O)ccc1OC(C)C(=O)Nc1ccc(S(=O)(=O)N2CCCC2)cc1` (stereo not given): the activation is -5.8%.
The same measure for `Cc1cc(=O)[nH]c2nnnn12`: -4.86%; for `COC(=O)c1ccc(C2C(Oc3ccccc3C)C(=O)N2CCc2ccc(OC)c(OC)c2)cc1` (stereo not given): -14.8%; for `CSc1nc2c(c(=O)[nH]1)C(c1cccc(Cl)c1Cl)CC(=O)N2` (stereo not given): -2.19%.
The figure for `COc1cc(/C=C/C(=O)Nc2ccc(OC)c(S(=O)(=O)N3CCOCC3)c2)ccc1OCC#N` is -6.09%.
The figure for `Cn1c(=O)n(C)c2cc(/C=N/NC(=O)c3cccc(Br)c3)ccc21` is 10.7%; for `O=C1c2cccc3cccc(c23)C(=O)N1c1cccc(O)c1` it is 27.4% (active); for `COc1ccc(CCN(Cc2cc3cccc(C)c3[nH]c2=O)C(=O)N2CCCC2)cc1OC` it is -15.7%.
On to `COc1cc(NS(=O)(=O)c2ccc(NC(=O)c3ccc([N+](=O)[O-])cc3)cc2)ncn1`, for which the activation was -0.999%.
The figure for `Cc1ccccc1Nc1nc(N)nc(COC(=O)CCC(=O)c2ccc(F)cc2)n1` is -1.04%; for `Cc1cc(OCC(=O)N(C)c2c(N)n(Cc3ccccc3)c(=O)[nH]c2=O)c(C(C)C)cc1Cl` it is 30.7% (active).
The figure for `CCC1=C(OC(=O)N(CC)CC)N2C(=O)OC(=NCCc3c[nH]c4ccccc34)[C@]2(C)[C@H]2C1=CC[C@H]1C(=O)N(CC)C(=O)[C@H]12` is -18.3%; for `COc1ccc(OC)c(C(=O)c2ccc(Cl)cc2)c1` it is 6.81%.
The same measure for `O=C(COc1coc(CN2CCN(c3ccccc3)CC2)cc1=O)Nc1ccccc1F`: -11.2%; for `COc1ccc(S(=O)(=O)N2CCC(C(=O)NCCC(=O)NCc3cccc(OC)c3)CC2)cc1`: -3.09%; for `COc1cccc(CNC(=O)c2nnn(CC(=O)Nc3cc(C)ccc3C)c2N)c1`: 52.8% (active).
With `O=C(Cc1nc2ccccc2[nH]c1=O)c1ccc(Cl)cc1`, the activation was 25% (active).
The same measure for `COc1ccc(C(=O)n2nc(C)c(Br)c2C)cc1OC`: 3.74%; for `COc1ccc2sc(-c3ccc(N(C)C)cc3)c(C#CCO)c2c1`: -9.84%; for `CN(C)C(=O)CSc1n[nH]c(-c2ccco2)n1`: 7.7%.
The figure for `COc1ccc2c(c1)c1nc3n(c(=O)c1n2CC(=O)Nc1ccccc1)CCS3` is 2.33%; for `COc1cccc(CNC(=O)c2nnn(CC(=O)Nc3cc(Cl)ccc3C)c2N)c1` it is 70.5% (active).
The figure for `CCCCn1c(N)c(N(CC(C)C)C(=O)c2ccc(-n3c(C)ccc3C)cc2)c(=O)[nH]c1=O` is 8.61%; for `CC(=O)Nc1ccc(Nc2c([N+](=O)[O-])cc(S(C)(=O)=O)cc2[N+](=O)[O-])cc1` it is 9.05%; for `CC(NC(=O)COC(=O)CCC(=O)c1ccc(Cl)cc1)c1ccccc1` (stereo not given) it is -9.29%.
`COC(=O)/C(=C\Nc1ccccc1)NC(=O)c1ccc(Cl)cc1Cl`: the activation was 4.01%.
As for `Cc1ccc(C(=O)NNC(=O)c2ccc3c(c2)OCCO3)cc1`, the activation is -13%.
The same measure for `Cc1ccc(C)c(S(=O)(=O)N(C)c2ccc(OC(=O)C3CCN(C(=O)c4ccc(F)cc4)CC3)cc2)c1`: -7.71%; for `COc1ccc(OC)c(CNC(=O)Cn2nc(C)c3c(C)n(-c4ccc(C)cc4)nc3c2=O)c1`: 113% (active); for `Cc1nn(CC(=O)Nc2ccc(F)cc2)c(=O)c2ccccc12`: 0.886%.
The figure for `CCOC(=O)N1CCN(C(=O)C2CCCN(c3ncnc4c3sc3cccc(F)c34)C2)CC1` (stereo not given) is -16.9%.
The figure for `COc1ccc(C(=O)Nc2ccccc2C(=O)N/N=C/c2ccccc2OC)cc1` is 38% (active).
On to `COc1ccc(NC(=O)C2CCN(S(=O)(=O)c3ccc4[nH]c(=O)oc4c3)CC2)c(OC)c1`, for which the activation is 1.87%.
The figure for `CN(C)CCN(C(=O)CN1C(=O)c2ccccc2C1=O)c1nc2cc3c(cc2s1)OCCO3` is 38% (active); for `Cc1nnc(NC(=O)C(c2ccccc2)c2ccccc2)s1` it is -0.437%; for `CCC(C)NC(=O)c1ccc(NC(=O)CC2SC(N3CCCCC3)=NC2=O)cc1` (stereo not given) it is -9.42%.
With `Cc1ccc(NNC(=O)c2cccs2)cc1Cl`, the activation was -4.02%.
The same measure for `NC(=NC(=O)c1ccccc1)C1=C(O)CCC1=O`: -12.8%.
The figure for `Cc1ccc(C(=O)NNc2ncnc3ccccc23)cc1` is -2.14%; for `CC(=O)Nc1ccc(NC(=O)C(NS(=O)(=O)c2ccc3c(c2)OCCO3)C(C)C)cc1` (stereo not given) it is 36.7% (active).
Turning to `Cc1nn(C)cc1CNC(=O)Nc1ccc(Cl)cc1`, the activation was -6.86%.
As for `Cc1c(/C=N\NC(=O)c2cc3ccccc3o2)c2ccccc2n1C`, the activation is -8.02%.
The same measure for `O=S(=O)(Nc1ccc(OC(F)(F)F)cc1)c1cccc2nonc12`: 2.63%.
On to `CC(=O)Nc1ccc(NC(=O)COc2ccc(-c3ccccc3)cc2)cc1`, for which the activation is 14.5%.
The same measure for `NC(=O)c1cc(-c2cccnc2)nc2ccc(Br)cc12`: 0.097%.
The figure for `COc1ccc(Nc2nc(NCc3ccco3)nc(N/N=C/c3ccccc3Cl)n2)cc1` is 43% (active); for `COc1ccc(C(=O)Nc2ccnn2C2CCN(Cc3ccncc3)CC2)cc1` it is -4.76%.
As to `C#CCOCCOCCOCCNc1nc(N2CCN(C(=O)[C@H](CCCCN)n3cc([C@@H](N)C(C)CC)nn3)CC2)nc(N2CCN(C(=O)[C@H](Cc3ccc(O)cc3)n3cc([C@@H](N)C(C)CC)nn3)CC2)n1` (stereo not given in full), the activation was 15.3%.
As to `CNC(=O)C1CC(=O)N(c2ccc(OCC(=O)Nc3ccccc3C)cc2)C1` (stereo not given), the activation was 5.55%.
The same measure for `CCOC(=O)C1=C(C)N(C[C@@H]2CC[C@@H](Cc3ccc(-c4ccccc4)cc3)O2)C(=O)NC1c1ccc([N+](=O)[O-])cc1` (stereo not given in full): -9.34%.
The figure for `O=C(NN=CC=Cc1ccccc1)C(O)C(O)C(=O)NN=CC=Cc1ccccc1` (stereo not given) is 2.15%; for `O=C(N/N=C/c1ccc(OCc2ccccc2)cc1)c1ccc(O)cc1` it is 19.7% (active).
